{"source": "ChEMBL document CHEMBL1201862", "about": "“PubChem BioAssay data set” (2004)", "note": "Among all 400,000 compounds or so, about 2,100 (0.53%) were called active. Another 14% or so got no clear call; they are omitted. No rule for the calls is given here. Shown is part of a subset that was picked to be rich in actives.", "data": [{"target": "Ataxin-2 (Homo sapiens) (UniProt Q99700)", "sequence (Q99700 whole entry)": "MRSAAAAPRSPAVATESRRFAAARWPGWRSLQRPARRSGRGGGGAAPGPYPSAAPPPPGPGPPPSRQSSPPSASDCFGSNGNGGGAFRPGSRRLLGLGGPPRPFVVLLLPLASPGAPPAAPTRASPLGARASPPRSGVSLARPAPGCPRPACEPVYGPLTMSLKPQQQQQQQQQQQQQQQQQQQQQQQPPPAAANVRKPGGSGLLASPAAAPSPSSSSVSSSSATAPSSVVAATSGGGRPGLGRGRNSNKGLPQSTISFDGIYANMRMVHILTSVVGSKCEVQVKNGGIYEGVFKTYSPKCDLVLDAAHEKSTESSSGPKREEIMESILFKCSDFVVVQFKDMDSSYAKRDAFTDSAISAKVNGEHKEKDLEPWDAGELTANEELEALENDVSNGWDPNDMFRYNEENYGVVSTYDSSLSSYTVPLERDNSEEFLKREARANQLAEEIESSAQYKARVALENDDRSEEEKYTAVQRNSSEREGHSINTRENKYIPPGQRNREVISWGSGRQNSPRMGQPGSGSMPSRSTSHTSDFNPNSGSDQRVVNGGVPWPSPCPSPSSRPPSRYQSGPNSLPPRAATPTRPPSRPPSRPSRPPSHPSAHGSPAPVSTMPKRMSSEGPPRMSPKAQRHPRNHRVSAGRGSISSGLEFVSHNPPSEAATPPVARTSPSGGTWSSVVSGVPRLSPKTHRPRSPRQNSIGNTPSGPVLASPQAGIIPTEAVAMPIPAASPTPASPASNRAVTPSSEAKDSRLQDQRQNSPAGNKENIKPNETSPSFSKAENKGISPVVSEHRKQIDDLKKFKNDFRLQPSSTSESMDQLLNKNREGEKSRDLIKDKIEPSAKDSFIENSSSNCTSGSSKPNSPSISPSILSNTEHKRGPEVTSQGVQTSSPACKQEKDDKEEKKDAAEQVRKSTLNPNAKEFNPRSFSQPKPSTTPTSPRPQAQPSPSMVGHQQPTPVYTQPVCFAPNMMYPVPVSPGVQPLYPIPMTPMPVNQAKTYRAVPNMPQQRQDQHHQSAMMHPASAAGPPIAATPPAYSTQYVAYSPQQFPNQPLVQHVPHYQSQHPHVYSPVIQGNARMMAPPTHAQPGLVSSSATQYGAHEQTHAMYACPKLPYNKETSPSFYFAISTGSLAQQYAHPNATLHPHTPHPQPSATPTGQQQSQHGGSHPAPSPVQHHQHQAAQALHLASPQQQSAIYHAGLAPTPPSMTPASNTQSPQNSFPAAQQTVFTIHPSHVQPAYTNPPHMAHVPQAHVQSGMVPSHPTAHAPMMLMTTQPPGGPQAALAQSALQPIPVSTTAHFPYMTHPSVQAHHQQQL", "test": "qHTS for Inhibitors of ATXN expression.", "assay_type": "functional", "values": [{"smiles": "COc1ccc(CN(C(=O)c2snc(C(N)=O)c2N)C(C)C(=O)NCc2ccc(F)cc2)cc1", "note": "(centres undefined)", "Potency": "inactive"}, {"smiles": "CCCc1ccc(S(=O)(=O)N2CCC(c3nnc(-c4cccc(C)c4)o3)CC2)cc1", "Potency": "8.91 µM (active)"}, {"smiles": "O=C(N/N=C/C(Br)=C/c1ccccc1)c1ccncc1", "Potency": "31.6 µM (active)"}, {"smiles": "Cc1ccc(O)c(C(=O)CC(=O)c2ccccc2Cl)c1", "Potency": "inactive"}, {"smiles": "Cc1ccc(Cc2c(-c3ccco3)nc3ccc(Cl)cn23)cc1", "Potency": "25.1 µM (active)"}, {"smiles": "CCN1CCC(O)(/C=C/c2ccc(C)cc2)C(C(=O)/C=C/c2ccc(C)cc2)C1", "note": "(centres undefined)", "Potency": "31.6 µM (active)"}, {"smiles": "O=C(c1ccccc1)N1N=C(c2ccccc2)CC1(O)C(F)(F)F", "note": "(centres undefined)", "Potency": "inactive"}, {"smiles": "COc1cc(N2C(=O)C=CC2=O)ccc1N1C(=O)C=CC1=O", "Potency": "15 µM (active)"}, {"smiles": "CCCCc1c(-c2ccccc2OC)ncn1Cc1ccc(-c2ccccc2)cc1", "Potency": "22.4 µM (active)"}, {"smiles": "Clc1cccc2c1CCN(Cc1nc(-c3cnccn3)no1)C2", "Potency": "inactive"}, {"smiles": "CC(O)C(/N=C/C1=C(O)OC(C)(C)OC1=O)C(=O)O", "note": "(centres undefined)", "Potency": "inactive"}, {"smiles": "Nc1c(C(=O)Nc2ccc(Br)cc2)sc2nc(-c3ccco3)ccc12", "Potency": "inactive"}, {"smiles": "Cc1cccc(N2C(=O)c3ccccc3C2=O)n1", "Potency": "inactive"}, {"smiles": "Cc1coc2c1C(=O)C(=O)c1c-2ccc2c(C)cccc12", "Potency": "10 µM (active)"}, {"smiles": "[O-][n+]1onc2c1CCc1nnc(-c3ccccc3)cc1-2", "Potency": "39.8 µM (active)"}, {"smiles": "NS(=O)(=O)c1ccc(NCc2cnc3ccccc3c2)cc1", "Potency": "inactive"}, {"smiles": "O=C(Nc1ccccc1Cl)C1C(c2ccccc2)C1(Cl)Cl", "note": "(centres undefined)", "Potency": "inactive"}, {"smiles": "O=C(CSc1nnc(O)nc1O)N/N=C/C=C/c1ccccc1", "Potency": "inactive"}, {"smiles": "COc1cc(C(=O)NCC(c2ccco2)N2CCCC2)ccc1OCc1ccc(Cl)cc1Cl", "note": "(centres undefined)", "Potency": "35.5 µM (active)"}, {"smiles": "NC(Cc1ccc(Cl)cc1)c1csc(Nc2cc(Oc3ccccc3)ncn2)n1", "note": "(centres undefined)", "Potency": "35.5 µM (active)"}, {"smiles": "CCN(CC)c1ccc(-n2nc3cc(C)c(NC(=O)c4ccccc4F)cc3n2)cc1", "Potency": "inactive"}, {"smiles": "CC(C)C(=O)Nc1ccc(S(=O)(=O)Nc2nccc(/C=C/c3ccccc3)n2)cc1", "Potency": "inactive"}, {"smiles": "COCCCN=C(S)N1CCN(c2nc(-c3cccc(OC)c3)cs2)CC1", "Potency": "inactive"}, {"smiles": "COCCN1C(=O)c2[nH]nc(-c3cc(C)ccc3O)c2C1c1ccc(C(C)C)cc1", "note": "(centres undefined)", "Potency": "39.8 µM (active)"}, {"smiles": "Cc1ccc(Sc2nc(C)c([N+](=O)[O-])c(C)c2C#N)cc1", "Potency": "inactive"}, {"smiles": "CC(C)(C)C(=O)Nc1nc2c(s1)CN(Cc1ccccc1)CC2", "Potency": "inactive"}, {"smiles": "CCn1cc(C(=O)N2CCCC(N3CCN(c4cccc(C(F)(F)F)c4)CC3)C2)cn1", "note": "(centres undefined)", "Potency": "inactive"}, {"smiles": "CCN(CC)C(=O)CN1C(=O)c2cccc3cccc1c23", "Potency": "inactive"}, {"smiles": "O=C(c1ccccc1)C(CCC(CN1CCOCC1)C(=O)c1ccccc1)CN1CCOCC1", "note": "(centres undefined)", "Potency": "14.1 µM (active)"}, {"smiles": "COc1cccc2sc3ccc(NCc4ccc5c(c4)OCO5)cc3c(=O)c12", "Potency": "inactive"}, {"smiles": "Cn1c(N)nc2nc(CCc3ccccc3)c(O)nc2c1=O", "Potency": "inactive"}, {"smiles": "CCOCCCN=C(S)N1CCCN(c2nc3cc(C)cc(C)c3cc2C#N)CC1", "Potency": "inactive"}, {"smiles": "COCCC(=O)NCC1Cc2cc(Cl)cc(-c3ccc4[nH]ccc4c3)c2O1", "note": "(centres undefined)", "Potency": "inactive"}, {"smiles": "CCOc1ccc(-c2c(=O)n(OCc3nc4ccccc4[nH]3)c3ccccc3[n+]2[O-])cc1", "Potency": "inactive"}, {"smiles": "COc1cccc(C(=O)Oc2c(Br)cc(Br)cc2/C=N/NC(=O)c2cc(C)[nH]n2)c1", "Potency": "inactive"}, {"smiles": "O=C1OCc2ccc(NS(=O)(=O)c3ccc(C(F)(F)F)cc3)cc21", "Potency": "inactive"}, {"smiles": "COc1ccc(C)cc1NC(=O)C1CCCN1S(=O)(=O)c1ccccc1F", "note": "(centres undefined)", "Potency": "inactive"}, {"smiles": "Cc1cccn2c(=O)c3cc(C(N)=S)c(=N)n(CCCOC(C)C)c3nc12", "Potency": "inactive"}, {"smiles": "O=C(Nc1ccccc1N1CCOCC1)c1cc(Br)c(Br)s1", "Potency": "inactive"}, {"smiles": "Cc1cc(C)c(S(=O)(=O)Nc2cccc(C(=O)O)c2)cc1S(=O)(=O)Nc1cccc(C(=O)O)c1", "Potency": "inactive"}, {"smiles": "O=C1c2oc3ccc(Cl)cc3c(=O)c2C(c2ccccn2)N1CCCN1CCOCC1", "note": "(centres undefined)", "Potency": "inactive"}, {"smiles": "Cc1ccc2[nH]c3c(c2c1)CCCC3NCCO", "note": "(centres undefined)", "Potency": "inactive"}, {"smiles": "COc1cccc(NC(=O)C2CCOC2=O)c1", "note": "(centres undefined)", "Potency": "inactive"}, {"smiles": "O=C(CN1C(=O)/C(=C\\c2ccccc2Cl)Oc2ccccc21)NCc1cccnc1", "Potency": "inactive"}, {"smiles": "O=C(NCCC1=CCCCC1)c1coc(=O)c(Br)c1", "Potency": "31.6 µM (active)"}, {"smiles": "COc1ccc(-c2onc3ccc(C(C)=O)cc23)cc1", "Potency": "inactive"}, {"smiles": "Clc1nc(N2CCOCC2)ncc1Br", "Potency": "inactive"}, {"smiles": "CCN(CC)S(=O)(=O)c1ccc2c(c1)N(CC(=O)N1CCN(c3cccc(C)c3)C(C)C1)C(=O)CO2", "note": "(centres undefined)", "Potency": "35.5 µM (active)"}, {"smiles": "Cc1cccc(NC(=O)CSc2cccc3cccnc23)c1", "Potency": "44.7 µM (active)"}]}]}
